Measured values from PubChem BioAssay (EPA / NIEHS).
Several values for one entry are separate records, joined by “and”; a condition that tells them apart may be missing. Equal values may be shown once. Records with an inconclusive call do not appear. Activity calls are given as the source filed them. The calls were made as follows, unless noted: active = hit-call score of the fitted dose curve at least 0.9, where 1 is the maximum; inactive = score below 0.9.

Assays:
TIMP1, TIMP1 (gene 7076) = test: LTEA_HepaRG_TIMP1: Life Technologies and Expression Analysis (LTEA) Assay for TIMP1 using HepaRG (AID 2283534); conditions: mRNA level, 48 h; actives raise or lower the signal
Outline: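 Bidirectional change in TIMP1 transcript versus 0.5% DMSO, measured by TaqMan qRT-PCR with three housekeeping genes for normalization. HepaRG human liver cells dosed 48 h in duplicate, top concentration 100 uM with half-log dilutions.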

[1] = read-out: Tumor necrosis factor receptor 1 (TNFRSF1A), TNFRSF1A (gene 7132); test: LTEA_HepaRG_TNFRSF1A: Life Technologies and Expression Analysis (LTEA) Assay for Tumor necrosis factor receptor 1 (TNFRSF1A) using HepaRG (AID 2283535); conditions: mRNA level, 48 h; actives raise or lower the signal
Outline: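 mRNA measured by qRT-PCR (TaqMan, Fluidigm arrays) against ACTB/GAPDH/POLR2A housekeepers after 48 h chemical exposure of HepaRG cells. Top concentration 100 uM, half-log 8-point series, duplicates; vehicle 0.5% DMSO, both fit directions.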

[2] = read-out: Thyroid Hormone Responsive (THRSP), THRSP (gene 7069); test: LTEA_HepaRG_THRSP: Life Technologies and Expression Analysis (LTEA) Assay for Thyroid Hormone Responsive (THRSP) using HepaRG (AID 2283536); conditions: mRNA level, 48 h; actives raise or lower the signal
Outline: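 THRSP transcript quantified by Fluidigm qRT-PCR against three housekeeping genes after 48 h chemical exposure of HepaRG cells in serum-free induction medium; eight-point half-log series, top 100 uM, 0.5% DMSO vehicle, duplicate wells.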

[3] = read-out: Cellular tumor antigen p53 (Homo sapiens) (UniProt P04637); test: LTEA_HepaRG_TP53: Life Technologies and Expression Analysis (LTEA) Assay for Tumor Protein P53 (TP53) using HepaRG (AID 2283537); conditions: mRNA level, 48 h; actives raise or lower the signal
Outline: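 Gain or loss of TP53 mRNA signal is scored relative to 0.5% DMSO after 48 h chemical treatment of HepaRG liver cells, tested in duplicate at eight half-log concentrations up to 100 uM.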

[4] = read-out: UDP glucuronosyltransferase (UGT1A1), UGT1A1 (gene 54658); test: LTEA_HepaRG_UGT1A1: Life Technologies and Expression Analysis (LTEA) Assay for UDP glucuronosyltransferase (UGT1A1) using HepaRG (AID 2283538); conditions: mRNA level, 48 h; actives raise or lower the signal
Outline: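 HepaRG, 48 h chemical exposure (top 100 uM, half-log 8-pt, 0.5% DMSO vehicle), duplicate wells; qRT-PCR (TaqMan, Fluidigm array) for UGT1A1 mRNA, housekeeping-normalized; bidirectional curve fit vs DMSO baseline.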

[5] = read-out: UDP glucuronosyltransferase (UGT1A6), UGT1A6 (gene 54578); test: LTEA_HepaRG_UGT1A6: Life Technologies and Expression Analysis (LTEA) Assay for UDP glucuronosyltransferase (UGT1A6) using HepaRG (AID 2283539); conditions: mRNA level, 48 h; actives raise or lower the signal
Outline: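 Expression was quantified by TaqMan qRT-PCR on Fluidigm arrays with ACTB/GAPDH/POLR2A normalization and bidirectional fitting against 0.5% DMSO. HepaRG cells (~100,000/well) were treated in duplicate for 48 h at eight half-log concentrations up to 100 uM in serum-free induction medium.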

[6] = read-out: X-box binding protein 1 (XBP1), XBP1 (gene 7494); test: LTEA_HepaRG_XBP1: Life Technologies and Expression Analysis (LTEA) Assay for X-box binding protein 1 (XBP1) using HepaRG (AID 2283540); conditions: mRNA level, 48 h; actives raise or lower the signal
Outline: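 XBP1 transcript by qRT-PCR (housekeeping-normalized: ACTB, GAPDH, POLR2A) after 48 h chemical treatment of HepaRG cells, 8-point half-log series topping at 100 uM, vehicle 0.5% DMSO. Gain and loss of signal fitted relative to DMSO.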

[7] = LTEA_HepaRG_LDH_cytotoxicity: Cytotoxicity Assessment in the Life Technologies and Expression Analysis (LTEA) Assay (AID 2283563; active = hit-call score of the fitted dose curve at least 0.9, where 1 is the maximum;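 as to AC50: LDH activity released into spent culture medium as a marker of cell death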)
Outline: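 LDH release into culture medium read after 48 h chemical treatment of HepaRG cells. Duplicate wells, eight-point half-log series topping at 100 uM, 0.5% DMSO vehicle and baseline.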

[8] = ATG_XTT_Cytotoxicity: Cytotoxicity Assessment in the Attagene TRANS-FACTORIAL HepG2 Assay (AID 2283584; active = hit-call score of the fitted dose curve at least 0.9, where 1 is the maximum)
Outline: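 Viability endpoint from XTT after 24 h chemical exposure of reporter-transfected human HepG2 liver cells; signal loss fitted relative to DMSO negative control.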

[9] = TOX21_p53_BLA_p2_viability: Viability Assessment in the Tox21 HCT-116 p53 Agonism Beta-lactamase Assay, Phase 2 (AID 2283591; active = hit-call score of the fitted dose curve at least 0.9, where 1 is the maximum;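 also: compound exposure lasted 16 h at 37 °C; actives lower the ATP signal meaning cytotoxicity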)
Outline: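 Cytotoxicity readout: CellTiter-Glo ATP luminescence, 30 min at room temperature, after the beta-lactamase read. Cells were HCT116 exposed 16 h at 37C to compounds pin-transferred at 217-fold dilution from DMSO stocks.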

Measured: AC50

Chain of Cellular tumor antigen p53 (Homo sapiens) (P04637 whole entry, looked up): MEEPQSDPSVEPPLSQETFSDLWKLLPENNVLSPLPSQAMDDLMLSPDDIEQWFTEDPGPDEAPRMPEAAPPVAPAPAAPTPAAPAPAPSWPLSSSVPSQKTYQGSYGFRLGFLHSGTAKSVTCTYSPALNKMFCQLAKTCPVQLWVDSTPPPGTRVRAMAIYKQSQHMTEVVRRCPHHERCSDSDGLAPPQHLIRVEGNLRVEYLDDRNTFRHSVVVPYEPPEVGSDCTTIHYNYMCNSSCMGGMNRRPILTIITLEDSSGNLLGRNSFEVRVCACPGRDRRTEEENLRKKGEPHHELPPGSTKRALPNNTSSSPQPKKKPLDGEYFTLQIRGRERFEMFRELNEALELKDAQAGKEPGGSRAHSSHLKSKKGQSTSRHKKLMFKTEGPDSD

CCCCCCc1ccc(O)cc1O
active: [7] 77.7 µM | [9] 69.2 µM and 73.3 µM
inactive: TIMP1, TIMP1 (gene 7076) | [1] | [2] | [3] | [4] | [5] | [6] | [8]

COCCOCCOCCOC
inactive: TIMP1, TIMP1 (gene 7076) | [1] | [2] | [3] | [4] | [5] | [6] | [7] | [8]

Cc1ccc(O)cc1
inactive: TIMP1, TIMP1 (gene 7076) | [1] | [2] | [3] | [4] | [5] | [6] | [7]

CCCC(=O)OCC
inactive: TIMP1, TIMP1 (gene 7076) | [1] | [2] | [3] | [4] | [5] | [6] | [7]

Oc1ccc2c(c1)-c1ccccc1C2
active: [2] 13.9 µM | [4] 30.4 µM
inactive: TIMP1, TIMP1 (gene 7076) | [1] | [3] | [5] | [6] | [7] | [8] | [9]

CC1(C)C(=O)N(Br)C(=O)N1Br
inactive: TIMP1, TIMP1 (gene 7076) | [1] | [2] | [3] | [5] | [6] | [7] | [8]
active: [4] 21.4 µM

Nc1nc2ncc(CNc3ccc(C(=O)N[C@@H](CCC(=O)O)C(=O)O)cc3)nc2c(=O)[nH]1
inactive: TIMP1, TIMP1 (gene 7076) | [1] | [2] | [3] | [4] | [5] | [6] | [7] | [8] | [9]

CC(C)CC(C)(O)C#CC(C)(O)CC(C)C (centres undefined)
inactive: TIMP1, TIMP1 (gene 7076) | [1] | [2] | [3] | [4] | [5] | [6] | [7] | [8] | [9]

Cc1[nH]cnc1C[C@H]1CCc2c(C)c3ccccc3n2C1=O
inactive: TIMP1, TIMP1 (gene 7076) | [2] | [8] | [9]
active: [1] 63.7 µM | [3] 73.7 µM | [4] 64.3 µM | [5] 33.5 µM | [6] 10.4 µM | [7] 27.6 µM

CN(C)c1ccc(N=NS(=O)(=O)O)cc1
inactive: TIMP1, TIMP1 (gene 7076) | [3] | [4] | [5] | [6] | [7] | [8] | [9]
active: [1] 12.3 µM | [2] 11.1 µM

CC(=O)OCCC(C)C
inactive: TIMP1, TIMP1 (gene 7076) | [1] | [2] | [3] | [4] | [5] | [6] | [7] | [8] | [9]

CC/C(=C\C(=N/O)C(N)=O)C(C)[N+](=O)[O-] (centres undefined)
inactive: TIMP1, TIMP1 (gene 7076) | [1] | [2] | [3] | [4] | [5] | [6] | [7] | [8] | [9]

CCCCCCCCCCCCc1ccccc1
inactive: TIMP1, TIMP1 (gene 7076) | [1] | [2] | [3] | [4] | [5] | [6] | [7] | [8] | [9]

C[C@](N)(Cc1ccc(O)c(O)c1)C(=O)O
inactive: TIMP1, TIMP1 (gene 7076) | [1] | [2] | [3] | [4] | [5] | [6] | [7] | [8] | [9]

O=C(OC[C@H]1O[C@@H](OC(=O)c2cc(O)c(O)c(OC(=O)c3cc(O)c(O)c(O)c3)c2)[C@H](OC(=O)c2cc(O)c(O)c(OC(=O)c3cc(O)c(O)c(O)c3)c2)[C@@H](OC(=O)c2cc(O)c(O)c(OC(=O)c3cc(O)c(O)c(O)c3)c2)[C@@H]1OC(=O)c1cc(O)c(O)c(OC(=O)c2cc(O)c(O)c(O)c2)c1)c1cc(O)c(O)c(OC(=O)c2cc(O)c(O)c(O)c2)c1
active: TIMP1, TIMP1 (gene 7076) 15.2 µM | [2] 6.1 µM | [3] 4.95 µM | [4] 4.66 µM | [5] 5.4 µM | [9] 17.2 µM and 5.28 µM
inactive: [1] | [6] | [7] | [8]

Nc1cccc(N)c1
inactive: TIMP1, TIMP1 (gene 7076) | [1] | [2] | [3] | [4] | [5] | [6] | [7] | [8] | [9]

CC[C@H]1OC(=O)[C@H](C)[C@@H](O[C@H]2C[C@@](C)(OC)[C@@H](O)[C@H](C)O2)[C@H](C)[C@@H](O[C@@H]2O[C@H](C)C[C@H](N(C)C)[C@H]2O)[C@](C)(O)C[C@@H](C)C(=O)[C@H](C)[C@@H](O)[C@]1(C)O
inactive: TIMP1, TIMP1 (gene 7076) | [1] | [2] | [3] | [5] | [6] | [7] | [8] | [9]
active: [4] 8.69 µM

COC(=O)c1ccccc1O
inactive: TIMP1, TIMP1 (gene 7076) | [1] | [2] | [3] | [4] | [5] | [6] | [7] | [8] | [9]

Cn1cnc([N+](=O)[O-])c1Sc1ncnc2nc[nH]c12
inactive: TIMP1, TIMP1 (gene 7076) | [1] | [3] | [6] | [7] | [8] | [9]
active: [2] 10.7 µM | [4] 0.754 µM | [5] 3.9 µM

CC(C)CCCCCCCOC(=O)CCCCC(=O)OCCCCCCCC(C)C
inactive: TIMP1, TIMP1 (gene 7076) | [1] | [2] | [3] | [4] | [5] | [6] | [7] | [8] | [9]

O=C1CCC(N2C(=O)c3ccccc3C2=O)C(=O)N1 (centres undefined)
inactive: TIMP1, TIMP1 (gene 7076) | [1] | [2] | [3] | [4] | [5] | [6] | [7] | [8] | [9]

O=P(OC(CCl)CCl)(OC(CCl)CCl)OC(CCl)CCl
inactive: TIMP1, TIMP1 (gene 7076) | [6] | [7] | [8] | [9]
active: [1] 0.231 µM | [2] 94.4 µM | [3] 86.6 µM | [4] 88.6 µM | [5] 10.1 µM
